Assay outcomes (PubChem)
ERAP1 HTS inh: human ERAP1 aminopeptidase inhibitors, primary screen, biochemical, single point, plate reader; Endoplasmic reticulum aminopeptidase 1 (Homo sapiens), Q9NZ08; recombinant ERAP1, Leu-AMC fluorescence, 60 min; inhibition, % at 10.7 µM; hit rate 0.15% among 340,000;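 active = mean replicate inhibition of at least 30%, or all replicates individually reaching that 30% level; inactive = mean below 30% and not every replicate reaching it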
PDI inh: inhibitors of human PDI, primary screen, biochemical, turbidity, single point, plate reader; AID 588391, 2011; inhibition, % at 10 µM; PDI insulin aggregation turbidity, A650, 90 min; hit rate 0.052% among 350,000;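 active = mean inhibition across replicates of 30% or more, whatever share of single replicates reach that level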
HDAC3 inhib: HDAC3 deacetylase inhibitors, primary screen, biochemical, fluorescence, cell-free homogeneous; recombinant HDAC3, fluorogenic peptide/trypsin coupled; inhibition, % at 8.3 µM; hit rate 0.15% among 320,000; Histone deacetylase 3 (Homo sapiens), O15379; in the data active = inhibition above about 26%, passing the limit was not always enough
ERp5 block: inhibitors of ERp5-driven insulin aggregation, primary screen, biochemical, turbidity, absorbance 650 nm, single point; hit rate 0.05% among 350,000; inhibition, % at 9.99 µM; AID 651711, 2012; 90 min;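 active = mean replicate inhibition above about 25%, with every replicate also reaching it, limit read from the data, passing the limit was not always enough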
SIRT5 inh: SIRT5 desuccinylase inhibitors, primary screen, biochemical, fluorescence imaging, single point, set 5 | hit rate 1.1% among 330,000 | NAD-dependent protein deacylase sirtuin-5, mitochondrial (Homo sapiens), Q9NXA8 | AID 652115, 2013 | Purified SirT5, succinyl-peptide AMC, trypsin-coupled fluorescence | inhibition, % at 15 µM; in the data active = inhibition above about 15%
Target sequence (Q9NXA8 whole entry, looked up): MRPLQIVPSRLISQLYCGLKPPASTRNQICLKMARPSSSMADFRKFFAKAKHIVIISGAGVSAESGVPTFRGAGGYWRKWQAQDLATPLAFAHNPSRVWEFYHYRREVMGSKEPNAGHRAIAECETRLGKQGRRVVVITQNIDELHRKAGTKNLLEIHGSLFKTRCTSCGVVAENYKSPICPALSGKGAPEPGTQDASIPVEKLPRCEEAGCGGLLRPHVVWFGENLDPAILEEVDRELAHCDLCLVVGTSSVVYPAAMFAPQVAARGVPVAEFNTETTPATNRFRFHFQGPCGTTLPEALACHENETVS
A number is an active result; – = inactive; · = no result shown; ! = not confirmed by another sample. This excerpt belongs to a sample that is enriched for hits.

SMILES | ERAP1 HTS inh | PDI inh | HDAC3 inhib | ERp5 block | SIRT5 inh
Cc1noc(C)c1S(=O)(=O)Nc1cccc2c1O[C@H](CN(C)S(=O)(=O)c1c(C)noc1C)[C@H](C)CN([C@@H](C)CO)C2=O | – | · | · | – | –
C[C@H]1CN([C@@H](C)CO)C(=O)Cc2cc(NS(=O)(=O)c3cccs3)ccc2O[C@H]1CN(C)S(=O)(=O)c1ccc(F)cc1 | – | · | · | – | –
Cn1cnc2c(NCc3ccco3)ncnc21 | – | · | – | – | 30.4
NCC(O)CN(c1ccccc1)c1ccccc1 (stereo not drawn) | – | – | – | – | 38
Clc1ccc(-n2nnnc2SCc2cn3ccccc3n2)cc1 | · | – | – | · | ·
CO[C@H]1CN(C)C(=O)c2ccc(NC(=O)Nc3ccc(Cl)c(Cl)c3)cc2OC[C@H](C)NC[C@H]1C | – | · | · | – | 100.3
COCc1cn(CC[C@H]2CC[C@H](NC(=O)Nc3ccc(F)cc3)[C@H](CO)O2)nn1 | – | · | · | – | –
C[C@@H]1CN([C@H](C)CO)C(=O)c2cc(NS(=O)(=O)c3ccccc3)ccc2O[C@@H](C)CCCCO[C@H]1CN(C)Cc1ccc(C(F)(F)F)cc1 | – | · | · | – | 19
NC(=O)C1=C[C@H](c2ccccc2)C[C@H](OCc2ccc(CO)cc2)O1 | – | – | 28.1 | – | –
N#C[C@H]1[C@H](c2ccc(-c3ccc(F)cc3)cc2)[C@H](CO)N1c1nc(-c2ccccc2)cs1 | – | · | · | – | –
Nc1c(C=C2C=CC(=O)C=C2)c(=O)nc2sc(CC(=O)N3CCCCC3)nn12 | – | – | – | – | 40
CC12CCCC(C(C#N)C(N)=O)(C1)NC(=O)C2C#N (stereo not drawn) | – | – | · | – | 20
C=CCNC(=O)COC(=O)COc1ccc(Cl)cc1C | – | – | – | – | 17
O=C(C[C@@H]1CC[C@@H](NC(=O)Nc2cccc(F)c2)[C@H](CO)O1)NCC1CC1 | – | · | · | – | 22
Cc1cc(=O)oc2c(CN3CCN(C)CC3)c(O)c(Cl)cc12 | 86.5 | – | – | – | –
C[C@@H]1CN([C@@H](C)CO)C(=O)c2cc(NC(=O)Nc3ccc(C(F)(F)F)cc3)ccc2O[C@@H]1CN(C)C(=O)Nc1ccc2c(c1)OCO2 | – | · | · | – | 15
CCCCN(C=O)c1c(CC)nc2ccc(C(=O)N3CCCCC3)cn12 | – | – | · | – | 44.5
Cc1ccc(S(=O)(=O)c2ccc(Oc3cccc(C)c3)cc2)cc1 | · | 31.6 | – | · | ·
NC(=O)CCn1c(C(=O)c2cc(Cl)c(N)c(Cl)c2)c2ccccc2[n+]1[O-] | – | – | – | – | –
Cc1ccc(S(=O)(=O)N(C)C[C@H]2OCCCC[C@H](C)Oc3ccc(NS(=O)(=O)c4ccc(Cl)cc4)cc3C(=O)N([C@@H](C)CO)C[C@@H]2C)cc1 | – | · | · | – | 24
COCC(=O)N1C[C@H](C)[C@@H](OC)CN(C)C(=O)c2ccc(NC(=O)Nc3ccccc3)cc2OC[C@@H]1C | – | · | · | · | –
COc1ccc(NC(=O)NNc2cc(N3CCOCC3)nc(N3CCOCC3)n2)cc1 | – | – | – | – | –
N#C[C@H]1[C@H](c2ccccc2-c2ccccc2F)[C@@H](CO)N1C(=O)Cc1ccccc1 | – | · | · | – | 18
Cc1ccc(NC(=O)COCC(=O)Nc2ccc(F)cc2)cc1 | – | – | – | – | 24
O=C(C[C@H]1C=C[C@@H](NC(=O)c2cccnc2)[C@@H](CO)O1)NCc1ccncn1 | – | · | · | – | –
SMILES | ERAP1 HTS inh | PDI inh | HDAC3 inhib | ERp5 block | SIRT5 inh
Cc1cc(S(=O)(=O)Nc2ccc(C(=O)NCC3(N4CCCCC4)CCCCC3)cc2)ccc1F | – | – | – | – | 21.5
CCCc1cc(=O)oc2c(CN3CCN(C)CC3)c(O)ccc12 | 34.5 | – | – | – | –
CCn1c(CNC(=O)c2ccc(OC)cc2)nnc1SCC(=O)c1ccccc1 | · | – | – | · | ·
N=C1/C(=C/c2ccc(-c3cccc(C(=O)O)c3)o2)C(=O)N=C2SC(CC(=O)N3CCOCC3)=NN12 | – | – | – | – | 21.6
COc1ccc(S(=O)(=O)N(C)C[C@@H]2OCCCC[C@@H](C)Oc3ccc(NS(=O)(=O)c4ccc(C)cc4)cc3C(=O)N([C@@H](C)CO)C[C@H]2C)cc1 | – | · | · | – | 17
COc1ccc(S(=O)(=O)Nc2ccc3c(c2)CC(=O)N([C@H](C)CO)C[C@H](C)[C@@H](CN(C)Cc2ccc(C(F)(F)F)cc2)O3)cc1 | – | · | · | – | 26
Cc1noc(C)c1CSc1nc2sc3c(c2c(=O)n1C)CCCC3 | · | – | – | · | ·
O=C(NCCCO)c1ccc2nc(-c3ccco3)c(-c3ccco3)nc2c1 | – | – | · | – | 15
COc1ccc(S(=O)(=O)N(C)C[C@@H]2OCCCC[C@H](C)Oc3ccc(NS(=O)(=O)c4ccccc4)cc3C(=O)N([C@@H](C)CO)C[C@H]2C)cc1 | – | · | · | – | –
Cc1ccccc1N1CC(C(=O)O)CC1=O (stereo not drawn) | – | – | – | – | 29
O=C1c2c(O)ccc(O)c2C(=O)c2c(NCCNCCO)ccc(NCCNCCO)c21 | 39! | – | – | – | –
O=C(C[C@@H]1C[C@H]2c3cc(NC(=O)Cc4ccncc4)ccc3O[C@H]2[C@@H](CO)O1)NCc1ccc2c(c1)OCO2 | – | · | · | – | –
Clc1ccccc1OCCNc1nc(NCC2CC2)nc2ccsc12 | – | – | · | – | 22.5
N/C(=N\OC(=O)c1cccs1)c1cccc([N+](=O)[O-])c1 | – | – | – | – | 35
O=C(Nc1ccc2c(c1)OCO2)N[C@H]1CC[C@H](CCNC(=O)C2CCCCC2)O[C@@H]1CO | – | · | · | – | –
Cc1ccc(S(=O)(=O)C=CS(=O)(=O)c2ccc(C)cc2)cc1 | – | – | · | 31 | –
CO[C@@H]1CN(C)C(=O)c2ccc(NC(=O)C3CCOCC3)cc2OC[C@H](C)N(C(C)=O)C[C@H]1C | – | · | · | – | ·
